Read-out in experiment [1]: Protein phosphatase 2A (PPP2R4), PTPA (gene 5524)
The experiment in a line: LTEA_HepaRG_PPP2R4: Life Technologies and Expression Analysis (LTEA) Assay for Protein phosphatase 2A (PPP2R4) using HepaRG (AID 2283522). The note with it: mRNA level, 48 h; actives raise or lower the signal. In short, it runs like this:
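HepaRG, 48 h exposure, 8-pt half-log series from 100 uM, 0.5% DMSO vehicle, duplicates. Readout: PPP2R4 mRNA, Fluidigm qRT-PCR, housekeeping-normalized. Bidirectional curve fit vs DMSO baseline.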

Read-out in experiment [2]: Phosphatase and tensin (PTEN), PTEN (gene 5728)
As to the kind of experiment: LTEA_HepaRG_PTEN: Life Technologies and Expression Analysis (LTEA) Assay for Phosphatase and tensin (PTEN) using HepaRG (AID 2283523). To be noted: mRNA level, 48 h; actives raise or lower the signal. In short, it runs like this:
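Expression of PTEN is quantified in the human liver line HepaRG following two days of dosing (top concentration 100 uM, half-log dilutions, 0.5% DMSO). Values derive from bidirectional curve fitting relative to DMSO controls.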

Read-out in experiment [3]: solute carrier (SLC22A1), SLC22A1 (gene 6580)
As to the kind of experiment: LTEA_HepaRG_SLC22A1: Life Technologies and Expression Analysis (LTEA) Assay for solute carrier (SLC22A1) using HepaRG (AID 2283524).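 On AC50: differentiated human HepaRG liver cells in serum-free induction medium.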 To be noted: mRNA level, 48 h; actives raise or lower the signal. The method, boiled down:
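Transcript induction or suppression of SLC22A1 in human HepaRG cultures is scored after 48 h chemical treatment, with DMSO (0.5%) as baseline for bidirectional fitting. Concentrations span eight half-log points topping at 100 uM.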

Read-out in experiment [4]: Pyruvate Dehydrogenase Kinase 4 (PDK4), PDK4 (gene 5166)
The experiment in a line: LTEA_HepaRG_PDK4: Life Technologies and Expression Analysis (LTEA) Assay for Pyruvate Dehydrogenase Kinase 4 (PDK4) using HepaRG (AID 2283525). The note with it: mRNA level, 48 h; actives raise or lower the signal. The method, boiled down: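 Eight-point, half-log concentration series (max 100 uM, 0.5% DMSO) applied to differentiated HepaRG cells for 48 h in duplicate. Endpoint: PDK4 mRNA induction or repression by qRT-PCR against DMSO baseline.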

Read-out in experiment [5]: NAD(P)H dehydrogenase [quinone] 1 (NQO1), NQO1 (gene 1728)
The experiment in a line: LTEA_HepaRG_NQO1: Life Technologies and Expression Analysis (LTEA) Assay for NAD(P)H dehydrogenase [quinone] 1 (NQO1) using HepaRG (AID 2283526). The note with it: mRNA level, 48 h; actives raise or lower the signal. In short, it runs like this:
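qRT-PCR read-out (Fluidigm TaqMan), normalized to three housekeeping genes, after 48 h chemical exposure of HepaRG cells. Concentrations: eight points, top 100 uM, half-log steps, 0.5% DMSO vehicle. Gain or loss of signal fitted relative to DMSO.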

Read-out in experiment [6]: Nuclear factor erythroid 2-related factor 2 (Homo sapiens) (UniProt Q16236)
The experiment in a line: LTEA_HepaRG_NFE2L2: Life Technologies and Expression Analysis (LTEA) Assay for Nuclear factor erythroid 2-related factor 2 (NFE2L2) Transcription Factor using HepaRG (AID 2283527). To be noted: mRNA level, 48 h; actives raise or lower the signal. The method, boiled down: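 Human liver HepaRG line treated in duplicate for 48 h with an eight-point series topping at 100 uM. Gene expression of NFE2L2 by qRT-PCR, bidirectionally fitted against the vehicle control.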

Read-out in experiment [7]: succinate dehydrogenase complex iron sulfur subunit B (SDHB), SDHB (gene 6390)
The experiment in a line: LTEA_HepaRG_SDHB: Life Technologies and Expression Analysis (LTEA) Assay for succinate dehydrogenase complex iron sulfur subunit B (SDHB) using HepaRG (AID 2283528). To be noted: mRNA level, 48 h; actives raise or lower the signal. In short, it runs like this: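 HepaRG, 48 h exposure, 8-pt half-log series from 100 uM in 0.5% DMSO, duplicates. Readout: SDHB mRNA by Fluidigm qRT-PCR vs housekeeping genes; bidirectional fit relative to DMSO.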

Read-out in experiment [8]: Signal transducer and activator of transcription 3 (Homo sapiens) (UniProt P40763)
As to the kind of experiment: LTEA_HepaRG_STAT3: Life Technologies and Expression Analysis (LTEA) Assay for Signal transducer and activator of transcription (STAT3) using HepaRG (AID 2283529). To be noted: mRNA level, 48 h; actives raise or lower the signal. In short, it runs like this: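 In this transcriptional endpoint, HepaRG cultures receive test chemicals at up to 100 uM for 48 h, tested in duplicate. STAT3 mRNA is normalized to ACTB, GAPDH and POLR2A.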

Read-out in experiment [9]: solute carrier (SLCO1B1), SLCO1B1 (gene 10599)
As to the kind of experiment: LTEA_HepaRG_SLCO1B1: Life Technologies and Expression Analysis (LTEA) Assay for solute carrier (SLCO1B1) using HepaRG (AID 2283530). The note with it: mRNA level, 48 h; actives raise or lower the signal. The method, boiled down: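 SLCO1B1 transcript levels were quantified by TaqMan qRT-PCR using three housekeeping genes for normalization. This followed 48 h chemical exposure (100 uM top, half-log, 8 points, 0.5% DMSO) of HepaRG liver cells, with gain or loss fitted relative to DMSO.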

Read-out in experiment [10]: sulfotransferase 2A1 (SULT2A1), SULT2A1 (gene 6822)
As to the kind of experiment: LTEA_HepaRG_SULT2A1: Life Technologies and Expression Analysis (LTEA) Assay for sulfotransferase 2A1 (SULT2A1) using HepaRG (AID 2283531). The note with it: mRNA level, 48 h; actives raise or lower the signal. In short, it runs like this: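 Expression change of SULT2A1, by qRT-PCR with three housekeeping-gene normalization, was scored bidirectionally versus DMSO. Cells: differentiated HepaRG, dosed in duplicate for 48 h across 8 points, highest 100 µM, half-log dilution, 0.5% DMSO.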

Read-out in experiment [11]: Transforming Growth Factor (TGFA), TGFA (gene 7039)
As to the kind of experiment: LTEA_HepaRG_TGFA: Life Technologies and Expression Analysis (LTEA) Assay for Transforming Growth Factor (TGFA) using HepaRG (AID 2283532). The note with it: mRNA level, 48 h; actives raise or lower the signal. The method, boiled down: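 Gene expression of TGFA was quantified by qRT-PCR after human HepaRG cells were treated for 48 h with test chemicals (eight concentrations, highest 100 uM, 0.5% DMSO). Activity in either direction was fitted relative to DMSO.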

Read-out in experiment [12]: Transforming Growth Factor (TGFB1), TGFB1 (gene 7040)
As to the kind of experiment: LTEA_HepaRG_TGFB1: Life Technologies and Expression Analysis (LTEA) Assay for Transforming Growth Factor (TGFB1) Transporter using HepaRG (AID 2283533). To be noted: mRNA level, 48 h; actives raise or lower the signal. The method, boiled down: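 TGFB1 transcript measured by qRT-PCR with normalisation to three housekeeping genes (ACTB, GAPDH, POLR2A); human HepaRG line treated in duplicate for 48 hr with an 8-point series topping at 100 uM, 0.5% DMSO vehicle, bidirectionally fitted.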

Read-out in another experiment: TIMP1, TIMP1 (gene 7076)
The experiment in a line: LTEA_HepaRG_TIMP1: Life Technologies and Expression Analysis (LTEA) Assay for TIMP1 using HepaRG (AID 2283534). The note with it: mRNA level, 48 h; actives raise or lower the signal. In short, it runs like this: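 Bidirectional change in TIMP1 transcript versus 0.5% DMSO, measured by TaqMan qRT-PCR with three housekeeping genes for normalization. HepaRG human liver cells dosed 48 h in duplicate, top concentration 100 uM with half-log dilutions.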

Read-out in experiment [13]: Tumor necrosis factor receptor 1 (TNFRSF1A), TNFRSF1A (gene 7132)
The experiment in a line: LTEA_HepaRG_TNFRSF1A: Life Technologies and Expression Analysis (LTEA) Assay for Tumor necrosis factor receptor 1 (TNFRSF1A) using HepaRG (AID 2283535). To be noted: mRNA level, 48 h; actives raise or lower the signal. The method, boiled down:
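mRNA measured by qRT-PCR (TaqMan, Fluidigm arrays) against ACTB/GAPDH/POLR2A housekeepers after 48 h chemical exposure of HepaRG cells. Top concentration 100 uM, half-log 8-point series, duplicates; vehicle 0.5% DMSO, both fit directions.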

Read-out in experiment [14]: Thyroid Hormone Responsive (THRSP), THRSP (gene 7069)
The experiment in a line: LTEA_HepaRG_THRSP: Life Technologies and Expression Analysis (LTEA) Assay for Thyroid Hormone Responsive (THRSP) using HepaRG (AID 2283536). The note with it: mRNA level, 48 h; actives raise or lower the signal. The method, boiled down: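 Cell model: human HepaRG, approx. 100,000 cells/well, 0.5% DMSO vehicle. Exposure lasts 48 h; phenobarbital 1 mM serves as induction positive control. Gene expression is measured by qRT-PCR against three endogenous control genes.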

Read-out in experiment [15]: UDP glucuronosyltransferase (UGT1A1), UGT1A1 (gene 54658)
The experiment in a line: LTEA_HepaRG_UGT1A1: Life Technologies and Expression Analysis (LTEA) Assay for UDP glucuronosyltransferase (UGT1A1) using HepaRG (AID 2283538). To be noted: mRNA level, 48 h; actives raise or lower the signal. In short, it runs like this: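 HepaRG, 48 h chemical exposure (top 100 uM, half-log 8-pt, 0.5% DMSO vehicle), duplicate wells; qRT-PCR (TaqMan, Fluidigm array) for UGT1A1 mRNA, housekeeping-normalized; bidirectional curve fit vs DMSO baseline.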

Read-out in experiment [16]: UDP glucuronosyltransferase (UGT1A6), UGT1A6 (gene 54578)
The experiment in a line: LTEA_HepaRG_UGT1A6: Life Technologies and Expression Analysis (LTEA) Assay for UDP glucuronosyltransferase (UGT1A6) using HepaRG (AID 2283539). To be noted: mRNA level, 48 h; actives raise or lower the signal. In short, it runs like this: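 Expression was quantified by TaqMan qRT-PCR on Fluidigm arrays with ACTB/GAPDH/POLR2A normalization and bidirectional fitting against 0.5% DMSO. HepaRG cells (~100,000/well) were treated in duplicate for 48 h at eight half-log concentrations up to 100 uM in serum-free induction medium.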

Read-out in experiment [17]: X-box binding protein 1 (XBP1), XBP1 (gene 7494)
The experiment in a line: LTEA_HepaRG_XBP1: Life Technologies and Expression Analysis (LTEA) Assay for X-box binding protein 1 (XBP1) using HepaRG (AID 2283540). To be noted: mRNA level, 48 h; actives raise or lower the signal. The method, boiled down:
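XBP1 transcript by qRT-PCR (housekeeping-normalized: ACTB, GAPDH, POLR2A) after 48 h chemical treatment of HepaRG cells, 8-point half-log series topping at 100 uM, vehicle 0.5% DMSO. Gain and loss of signal fitted relative to DMSO.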

A short description of experiment [18]: LTEA_HepaRG_LDH_cytotoxicity: Cytotoxicity Assessment in the Life Technologies and Expression Analysis (LTEA) Assay (AID 2283563; active means hit-call score of the fitted dose curve at least 0.9, where 1 is the maximum;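 on AC50: LDH activity released into spent culture medium as a marker of cell death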). The method, boiled down:
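LDH release into culture medium read after 48 h chemical treatment of HepaRG cells. Duplicate wells, eight-point half-log series topping at 100 uM, 0.5% DMSO vehicle and baseline.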

SMILES strings stand for the structures. The source made the active and inactive calls. How the source made its calls, unless noted: active means hit-call score of the fitted dose curve at least 0.9, where 1 is the maximum; inactive means score below 0.9.

Sequence of Nuclear factor erythroid 2-related factor 2 (Homo sapiens) (Q16236 whole entry, looked up): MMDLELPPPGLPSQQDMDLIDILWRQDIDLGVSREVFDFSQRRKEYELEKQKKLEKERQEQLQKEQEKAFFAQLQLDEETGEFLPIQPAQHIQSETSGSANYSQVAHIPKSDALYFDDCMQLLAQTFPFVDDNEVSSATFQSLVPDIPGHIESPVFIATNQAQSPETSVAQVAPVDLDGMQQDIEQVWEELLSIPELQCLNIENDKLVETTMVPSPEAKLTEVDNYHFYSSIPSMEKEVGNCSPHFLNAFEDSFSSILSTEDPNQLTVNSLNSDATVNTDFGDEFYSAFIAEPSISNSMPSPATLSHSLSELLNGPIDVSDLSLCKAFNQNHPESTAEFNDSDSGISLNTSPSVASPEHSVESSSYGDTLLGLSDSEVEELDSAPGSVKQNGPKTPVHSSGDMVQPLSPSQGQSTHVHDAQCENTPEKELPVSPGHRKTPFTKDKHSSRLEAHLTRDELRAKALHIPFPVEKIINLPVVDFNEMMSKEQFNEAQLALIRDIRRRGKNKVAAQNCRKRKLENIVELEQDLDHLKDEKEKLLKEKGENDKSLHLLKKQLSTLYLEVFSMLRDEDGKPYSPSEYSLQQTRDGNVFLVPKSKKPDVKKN
Sequence of Signal transducer and activator of transcription 3 (Homo sapiens) (P40763 whole entry, looked up): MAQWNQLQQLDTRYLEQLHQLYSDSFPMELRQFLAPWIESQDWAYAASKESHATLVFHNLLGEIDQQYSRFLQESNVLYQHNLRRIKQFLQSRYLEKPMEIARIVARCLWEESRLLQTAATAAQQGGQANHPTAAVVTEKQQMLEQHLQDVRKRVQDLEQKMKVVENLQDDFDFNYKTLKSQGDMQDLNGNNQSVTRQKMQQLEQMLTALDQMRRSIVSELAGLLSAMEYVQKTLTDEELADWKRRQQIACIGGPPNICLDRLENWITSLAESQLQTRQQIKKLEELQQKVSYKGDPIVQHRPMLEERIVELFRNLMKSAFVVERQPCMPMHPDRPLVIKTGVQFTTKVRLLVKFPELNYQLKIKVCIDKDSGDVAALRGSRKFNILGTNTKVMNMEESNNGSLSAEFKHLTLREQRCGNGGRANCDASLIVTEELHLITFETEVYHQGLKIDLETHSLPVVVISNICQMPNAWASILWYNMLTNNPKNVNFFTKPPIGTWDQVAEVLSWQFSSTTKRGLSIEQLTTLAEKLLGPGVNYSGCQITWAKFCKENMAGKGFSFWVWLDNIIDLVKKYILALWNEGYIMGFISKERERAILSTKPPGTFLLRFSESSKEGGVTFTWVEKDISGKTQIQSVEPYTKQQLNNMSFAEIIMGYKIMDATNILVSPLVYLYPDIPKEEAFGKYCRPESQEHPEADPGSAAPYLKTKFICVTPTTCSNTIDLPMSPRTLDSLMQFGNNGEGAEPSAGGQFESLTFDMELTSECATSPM

For the compound `Nc1c(Cl)cc([N+](=O)[O-])cc1Cl`, the AC50 – broadly, the concentration at which the activity in the assay is half-maximal – in experiment [1] is 50 µM (active); in [2] it was 4.24 µM (active); in experiment [3], 60.8 µM (active); in experiment [4], 50 µM (active); in [7], 50 µM (active); in experiment [8], 25 µM (active). For the same compound, the AC50 in experiment [9] is 50 µM (active); in [10], 50 µM (active); with TIMP1, TIMP1 (gene 7076), 74 µM (active); in experiment [13], 74.1 µM (active); in [14], 42.3 µM (active); in [15], 11.4 µM (active). Also, in experiment [16], the concentration at half-maximal activity (AC50) is 78.1 µM (active). In addition, the compound was classed as inactive in experiment [5], in experiment [6], in experiment [11], in experiment [12], in experiment [17] and in [18].
As for `CCCCSP(=O)(SCCCC)SCCCC`, the compound was classed as inactive in experiment [1], in experiment [2], in experiment [5], in experiment [7], in experiment [8] and in [9]. The outcome in experiment [10] is “inactive”; in experiment [11], “inactive”; in [12], “inactive”; in the experiment with TIMP1, TIMP1 (gene 7076), “inactive”; in experiment [13], “inactive”; in experiment [14], “inactive”. Also, the compound was classed as inactive in experiment [15], in experiment [16] and in experiment [17]. For the same compound, the AC50 in experiment [3] was 78.9 µM (active); in [4], 77.5 µM (active); in experiment [6], 78 µM (active); in experiment [18], 63.5 µM (active).
For the compound `Cc1ccn2nc(S(=O)(=O)Nc3c(F)cccc3F)nc2n1`, the compound was classed as inactive in experiment [1], in [2], in experiment [3], in experiment [4], in experiment [5] and in experiment [6]. Besides, the compound was called inactive in experiment [7], in experiment [8], in experiment [9], in experiment [10], in experiment [11] and in [12]. In addition, the outcome in the experiment with TIMP1, TIMP1 (gene 7076) is “inactive”; in experiment [13] it was “inactive”; in experiment [14], “inactive”; in experiment [15] it was “inactive”; in experiment [16] it was “inactive”; in experiment [17], “inactive”. Further, the result in experiment [18] was inactive.

For the origin of these results see PubChem BioAssay (EPA / NIEHS).
